# Screens: PubChem BioAssay, Broad Institute
# A selection follows.
# aSyn 5UTR act = Activators working through SNCA 5'UTR binding (MLPCN). alpha-synuclein 5'UTR reporter, activators screen. activity score, % (tested at 7.5 µM), hits read low. actives 7.1% (n = 300,000). AID 1814; in the data active = activity score below about -60%
# * hit, by the source's call.
SMILES,aSyn 5UTR act
Cc1ccc(-c2nc(N)n(C(=O)c3cccnc3)n2)cc1,-77*
O=C(c1ccc(Cl)s1)N1CCc2ccccc21,-195*
O=C(O)c1ccc(N/N=C/c2cccc(C(F)(F)F)c2)cc1,-99*
CC1CCCC(C)N1CCCNC(=O)c1ccc2nc(N3CCCCC3)sc2c1 (stereo unspecified),-237*
CC(C)C(=O)Nc1ccc2oc(-c3cc(F)c(F)cc3Cl)nc2c1,-154*
Cc1ccccc1-c1nnc(SCc2ccc(F)cc2)o1,-126*
NS(=O)(=O)c1cc2c(cc1Cl)NC(C1C[C@H]3C=C[C@@H]1C3)NS2(=O)=O (stereo partly specified),-80*
N/C(=N\OC(=O)Nc1ccc(Cl)cc1)c1ncc(C(F)(F)F)cc1Cl,-73*
CCn1ccc(C(=O)Nc2ccc(Cl)cn2)n1,-137*
O=C(O)c1cccc(OCc2ccccc2Cl)c1,-188*
O=C(Nc1ccccc1)Nc1nnc(-c2ccccc2)o1,-63*
O=C(O)c1ccc2noc(-c3ccccc3)c2c1,-119*
O=c1c2ccccc2nc2oc3ccccc3n12,-148*
CCCCc1ccc(-c2nc(N)n[nH]2)cc1,-100*
O=C(Cc1ccc2c(c1)CCCC2)Nc1ccc2ccccc2c1,-161*
COc1cc(/C=C2\C(=N)N3N=CSC3=NC2=O)ccc1OS(=O)(=O)c1ccccc1[N+](=O)[O-],-75*
CCC(C)c1ccc(NC(=O)C/C(C)=N/NC(=O)c2cnccn2)cc1 (stereo unspecified),-63*
Cc1ccc(-n2ncc(Cl)c2C(=O)NCc2ccccc2)cc1,-83*
COC(=O)c1ccc(COc2ccc(C)cc2[N+](=O)[O-])o1,-130*
COc1ccc2c(c1)CC/C(=C\Nc1ccc3c(c1)OCO3)C2=O,-197*
CCn1c(C)nc2cc(C(=O)N/N=C/c3ccccc3C)ccc21,-142*
CCC1CCCCN1c1nc(-c2cccc(OC)c2O)nc2ccccc12 (stereo unspecified),-98*
N=c1oc2c3c4c(cc2cc1C(=O)Nc1ccccc1)CCCN4CCC3,-276*
COc1ccc(-n2ncc3c(NCc4ccccn4)ncnc32)cc1,-128*
CCOC(=O)c1ccc(N/C=C/C(=O)C(C)(C)C)cc1,-137*
SMILES,aSyn 5UTR act
O=C(/C=C/c1cccs1)Nc1ccc([N+](=O)[O-])cc1,-147*
CCC1CCCCN1C(=O)c1cc(-c2ccc(Cl)c(Cl)c2)on1 (stereo unspecified),-94*
COc1c(OC)c(O)c2c(=O)cc(-c3c(O)cccc3O)oc2c1OC,-64*
CN(C)/C=N/c1ncc(C(=O)c2ccc3ccccc3c2)s1,-81*
O=C(Nc1nnc(C2CC2)s1)C1Cc2ccccc2CN1S(=O)(=O)c1ccccc1F (stereo unspecified),-178*
O=[N+]([O-])c1cccc(/C=N/N2CCN(c3ccccn3)CC2)c1,-99*
COc1ccc2[nH]c(-c3cccc(F)c3)cc(=O)c2c1,63
CCCc1ccc(OCC(=O)Nc2cc(S(=O)(=O)CC)ccc2O)cc1,-171*
O=C(N/N=C/c1sc2ccccc2c1O)c1cccc2ccccc12,92
Cc1ccc2nc(-c3cccnc3SCC(=O)N3c4ccccc4CC3C)[nH]c2c1 (stereo unspecified),-80*
COCCN1Cc2cccc(C(=O)Nc3cccc(-c4nc5ccccc5[nH]4)c3)c2C1=O,-80*
O=c1c(-c2ccc3c(c2)OCCO3)coc2c(CN3CCOCC3)c(O)ccc12,-94*
Cc1cc2oc(=O)c(CC(=O)NCCCN(C)C)c(C)c2c2occ(C(C)(C)C)c12,61
CCOc1ccc(CCNC(=O)c2nnn(CC(=O)Nc3ccc(C)cc3)c2N)cc1OCC,-71*
CC(/C=N/NC(=O)c1nn(C)c(C)c1Br)=C\c1ccccc1,-122*
O=C(O)CCCN1C(=O)/C(=C\c2ccc(-c3nc4ccccc4s3)o2)SC1=S,-83*
O=C(CSc1ncnc2ccccc12)c1ccc2c(c1)OCCO2,-346*
CCOC(=O)N/N=C/c1cn(Cc2ccc(Cl)cc2)c2ccccc12,70
Oc1ccc2ccccc2c1/C=N/Nc1nnc(-c2ncc[nH]2)c2ccccc12,102
CCC(=O)Nc1cc(NC(=O)CSc2ncc(-c3ccc(F)cc3)n2Cc2ccco2)ccc1C,-226*
COc1cccc(-c2cc(C(=O)N3C(C)CCCC3C)no2)c1 (stereo unspecified),-147*
O=C(Nc1ccc2c(c1)OCO2)N1CCN(c2ccc(F)cc2)CC1,-122*
Cc1cccc(C)c1OCC(=O)Nc1cccc(-c2nnc(-c3ccccc3)o2)c1,-91*
Cc1cc(N)n(-c2ccc3ccccc3c2)n1,-119*
O=C(CSc1nc2ccccc2n1S(=O)(=O)c1ccccc1)N1CCCCC1,-100*
SMILES,aSyn 5UTR act
Cc1c(NC(=O)c2cc(C3CC3)on2)c(=O)n(-c2ccccc2)n1C,-62*
Cc1[nH]c2ccccc2c1/C=N/NC(=O)c1cccc([N+](=O)[O-])c1,-65*
CN(C(=O)c1ccco1)c1nnc(C23CC4CC(CC(C4)C2)C3)s1,-144*
Cn1c(C(=O)Nc2ccccc2)cc2sccc21,-172*
O=C(NCc1ccc(Cl)cc1Cl)Nc1ccccc1,-91*
O=C(CCc1ccccc1)Nc1cccnc1,-63*
COc1ccc(C([O-])=Nc2ccc[n+](-c3nc4ccccc4nc3NS(=O)(=O)c3ccccc3)c2)cc1,84
CC(C)(C)C(=O)Nc1ccc(-c2cc3cc(Cl)ccc3o2)cc1,-124*
COc1cc2c(cc1OC)C(c1cccs1)N(C(=S)NC(C)C)CC2 (stereo unspecified),-74*
CCOc1ccc(C(=O)Nc2ccc3c(c2)OCCO3)cc1OC,-144*
